The record followed here is PubChem BioAssay AID1347044 (National Center for Advancing Translational Sciences (NCATS), 2019).

Screen size: about 1,400 compounds; about 1,100 (79%) were called active. Not shown: some 20% with an inconclusive outcome. The set was probably picked from earlier hits. The list is a sample of the results. A number with no mark means an inactive call. The call rests on the fitted dose curve.
Potency means the concentration at half of the fitted maximal effect.

Sequence of Atrial natriuretic peptide receptor 1 (Homo sapiens) (P16066 whole entry, looked up, the tested form may be a part): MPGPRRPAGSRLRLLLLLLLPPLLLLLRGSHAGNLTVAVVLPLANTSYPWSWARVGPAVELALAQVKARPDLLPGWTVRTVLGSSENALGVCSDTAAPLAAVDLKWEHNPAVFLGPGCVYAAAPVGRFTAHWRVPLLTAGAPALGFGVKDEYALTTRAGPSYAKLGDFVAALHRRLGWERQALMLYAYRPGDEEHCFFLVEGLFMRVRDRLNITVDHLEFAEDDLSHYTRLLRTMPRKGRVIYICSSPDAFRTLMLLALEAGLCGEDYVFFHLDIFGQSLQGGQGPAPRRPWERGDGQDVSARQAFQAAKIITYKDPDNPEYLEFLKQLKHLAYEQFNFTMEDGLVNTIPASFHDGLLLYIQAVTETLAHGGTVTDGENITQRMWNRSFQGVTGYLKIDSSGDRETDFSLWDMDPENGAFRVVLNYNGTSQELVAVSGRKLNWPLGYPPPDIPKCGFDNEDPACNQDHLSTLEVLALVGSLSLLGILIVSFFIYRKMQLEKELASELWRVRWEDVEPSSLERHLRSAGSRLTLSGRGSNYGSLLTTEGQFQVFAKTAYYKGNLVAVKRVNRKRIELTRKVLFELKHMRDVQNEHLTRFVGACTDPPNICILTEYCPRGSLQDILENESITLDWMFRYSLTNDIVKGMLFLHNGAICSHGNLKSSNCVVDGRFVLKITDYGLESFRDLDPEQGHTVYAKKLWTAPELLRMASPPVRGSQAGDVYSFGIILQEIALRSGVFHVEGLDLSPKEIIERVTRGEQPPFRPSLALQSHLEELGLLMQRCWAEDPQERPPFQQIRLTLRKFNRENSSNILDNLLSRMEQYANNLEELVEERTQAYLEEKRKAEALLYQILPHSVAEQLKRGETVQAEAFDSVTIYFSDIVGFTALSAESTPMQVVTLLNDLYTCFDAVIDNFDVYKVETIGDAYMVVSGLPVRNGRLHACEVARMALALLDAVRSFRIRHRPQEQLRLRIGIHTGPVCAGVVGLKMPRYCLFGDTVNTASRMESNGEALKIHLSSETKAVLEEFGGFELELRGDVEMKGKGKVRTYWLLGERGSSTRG

In this assay the target is Atrial natriuretic peptide receptor 1 (Homo sapiens) (UniProt P16066). Kind of assay: Natriuretic polypeptide receptor (hNpr1) antagonism - Confirmation. Further: nearly all actives have a fitted effect of over 70% in size. To be noted: HEK293 hNpr1 cGMP GloSensor luminescence, ANP-stimulated; series mostly up to 57.6 µM; activity change, negative = inhibition: at the top concentration. Here is the method:
In order to identify small molecular compounds that inhibit the hNpr1 receptor we developed a high-throughput assay to measure inhibition of the guanylate cyclase activity of the receptor. cGMP production was measured using a circular permutated Firefly luciferase (FLuc) enzyme functionally linked to the cGMP binding domain of human phosphodiesterase 5 (GloSensor technology pGS-40F, (Fan, F. et al. 2008). The cGMP-sensor was expressed in human embryonic kidney 293 (HEK-293) cells and FLuc activity was measured after stimulation with hNrp agonist peptide. hNrp agonists activates the receptor's associated guanylyl cyclase (GC) domain producing cGMP which then binds to the GloSensor resulting in FLuc activation, the enzymatic activity of which can be measured as bioluminescence with addition of luciferin substrate. A cytotoxicity counter-screen using the HEK-hNpr1-cGMP-sensor cells was also performed on the follow-up compounds. F. Fan, B. F. Binkowski, B. L. Butler, P. F. Stecha, M. K. Lewis, K. V. Wood, Novel genetically encoded biosensors using firefly luciferase. ACS Chem Biol 3, 346-351 (2008).
PROTOCOL TABLES (as described by Inglese J, Shamu CE and Guy RK. 2007) SEQUENCE No. (e.g., 1, 2, 3, etc.); PARAMETER (e.g., Cells, Incubation, Reagent, etc.); VALUE and DESCRIPTION. GLOSENSOR PROTOCOL 1. Cells. Seed 1500 HEK293 cGMP-sensor cells expressing hNpr1 per well in 4uL into Greiner 1536-well white/solid bottom high base, tissue culture-treated plates. 2. Incubation. Incubate plated cells at 37C in 5% CO2, 95% RH overnight. 3. Reagent. Add 1uL per well GloSensor reagent from Promega (2% final concentration) or CO2 independent media vehicle control to respective columns of Greiner 1536-well plates. 4. Incubation. Incubate plated cells at room temperature for 2 h, protect from light. 5. Compounds. Library compounds and A-71915 control added at 23 nL per well, transferred by Pin Tool. 6. Incubation. Incubate plated cells for 30 min. at room temperature, protect from light. 7. Detector. GloSensor baseline pre-read luminescence measured using CCD-based camera (Viewlux). 8. Compound. Add 1uL of hNppA peptide to 0.1 nM final concentration to stimulate hNpr1 or CO2 independent media as vehicle control. 9. Incubation. Incubate treated cells at room temperature for 20 min., protect from light. 10. Detector. GloSensor post-hNppA luminescence measured using CCD-based camera (Viewlux). NOTES (numbers refer to Sequence numbers above) 1. HEK293 cells expressing hNpr1 and GIP/pGS-40F grown to 85-95% confluence (48-72 h) in T175 culture flasks (CO2 independent media supplemented with 10% FBS, 1% Pen/Strep antibiotics and 1 ug/mL puromycin). Trypsinize and harvest cells from T175 culture flasks and filter through 40 um cell strainer. Cells counted with Invitrogen Countess (30,000,000 - 50,000,000 cells/flask). Cells diluted to a final concentration of 375 cells/uL in CO2 independent media and a Millipore multidrop used to dispense 1500 cells per well (4uL/well) into 13 1536-well Greiner White/Solid bottom, high base tissue-culture treated (TC) plates and one Aurora 1536-well Black/Clear bottom, low base, TC plate (for visual inspection of cell health throughout the duration of the assay). 2. Cells incubated overnight at ambient temperature, 24 h. at 37C in 95% RH incubator protected from light, covered with metal lid with gas-exchange holes. 3. Prepare GloSensor Reagent (Promega): Reconstitute GloSensor luciferase substrate by adding 8.2mL Hepes buffer to 250mg substrate, mix well, protect from light and stored at -80C. Prepare a fresh 12% GloSensor solution in CO2 independent supplemented plating media (see above). Mix well and store at ambient temperature, protected from light. 1uL 12% GloSensor Luciferase Reagent added (2% final concentration) to respective columns of 13 x 1536-well Greiner plate with BioRaptr, 1uL CO2 independent plating media added to respective columns as vehicle control with BioRaptr. 4. […]
Take `Cc1noc(C)c1-c1cc(-c2ccccc2Oc2ccccc2)cn2cncc12`: the Potency is 19.8 µM (active).

For the compound `COc1ccc(C2Cn3nnc(C(=O)N4CCN(C(=O)c5cccc(Cl)c5)CC4)c3CO2)cc1` (stereo not drawn), the Potency was 13.7 µM (active).

As for `COc1ccc(OCC2(C)COc3ccc(C(=O)Nc4cccnc4)cc3N2)cc1` (stereo not drawn), the Potency is 35.3 µM (active).

Turning to `CCc1ccc(C(=O)N2CCN(c3cc(-c4ccc(F)cc4)[nH]n3)CC2)cc1`, the Potency was 24.3 µM (active).

For `COc1cccc(C2C(C(=O)Nc3ccccc3)=C(C)N=C3SC=C(CC(=O)NCC(C)C)N32)c1` (stereo not drawn), the “activity change, negative = inhibition” value is -27.5%.

Take `COc1ccccc1Nc1cnc2ccc(N(C)Cc3cccnc3)nn12`: the Potency is 31.4 µM (active).

Consider `COc1ccc(S(=O)(=O)N2CCc3c(C(=O)NCCc4ccccn4)cccc32)cc1`, for which the Potency was 24.3 µM (active).

On to `O=C(NCC1CC1)c1nc2c(o1)CCN(Cc1cccc(F)c1F)CC2`, for which the Potency was 28 µM (active).

Take `Cc1ccc2nc(C3CCCN(Cc4ccc(C#N)cc4)C3)[nH]c(=O)c2c1` (stereo not drawn): the Potency is 24.3 µM (active).

With `C1CCC(COCCc2noc(C3CNC3)n2)C1`, the Potency is 21.7 µM (active).

Take `CC1=NS(=O)(=O)N(C)C=C1C(=O)OCc1nc(-c2ccc(C)cc2)no1`: the Potency was 10.9 µM (active).

As for `Cc1ccc2c(c1)nc1n2[C@@H](CNS(=O)(=O)c2ccccc2)COC1`, the Potency was 35.3 µM (active).

With `Cc1cccc(C(=O)N2CCC(Oc3ccc(-c4noc(C(C)C)n4)cc3)C2)c1` (stereo not drawn), the Potency is 27.3 µM (active).

As to `OC1(Cc2cc(-c3ccccc3)no2)CCN(c2ncncn2)CC1`, the Potency was 7.69 µM (active).

As for `Cc1ccc(OCc2nc(C3CCN(C(=O)CCc4nc5ccc(Cl)cc5[nH]4)CC3)no2)cc1`, the Potency is 24.3 µM (active).

Consider `COc1ccc(CN2C(=O)CO[C@H]3CN(Cc4ccc5c(c4)OCO5)C[C@H]32)cc1`, for which the Potency is 31.4 µM (active).

Regarding `O=C(c1ccccn1)N1CC(Oc2ccc(-c3noc(C4CC4)n3)cc2)C1`, the Potency is 17.2 µM (active).

For the compound `CC(C)c1noc(-c2cn(C3CCN(C(=O)c4ccc(N(C)C)cc4)C3)nn2)n1` (stereo not drawn), the Potency was 15.3 µM (active).

Take `O=C(c1ccccc1)N1CCC(C(=O)N2CCC(Cc3nc(-c4ccc(F)cc4)no3)CC2)CC1`: the Potency is 17.2 µM (active).

For the compound `Cc1nn2c(c1-c1ccccc1-c1ccccc1)N(CC1CC1)CCC2`, the Potency was 2.8 µM (active).

On to `COc1ccc(C2Cn3nnc(C(=O)N4CCN(C(=O)c5ccc(C)cc5C)CC4)c3CO2)cc1` (stereo not drawn), for which the Potency is 24.3 µM (active).

On to `CC(C)(C)c1csc(NC(=O)c2ccc3c(c2)OCCN(C2CCC2)C3)n1`, for which the Potency was 35.3 µM (active).

With `O=C(Cc1c[nH]c2ncc(-c3ccccc3F)cc12)N1CCOCC1`, the Potency is 31.4 µM (active).

Take `Cc1cc(N2CCCC(Cn3cc(Cc4ccccc4)nn3)C2)nc(N)n1` (stereo not drawn): the Potency is 6.11 µM (active).

Regarding `O=C(c1ccccc1)N1CCNc2cnc(Nc3cccc(C(F)(F)F)c3)nc2C1`, the Potency was 31.4 µM (active).

Consider `CC1(C(=O)NCc2ccc3c(c2)OCO3)CCc2cnc(NCc3ccccc3)nc21` (stereo not drawn), for which the Potency was 35.3 µM (active).

Consider `Cc1nc(-c2ccncc2)ncc1C(C)Nc1ncnc(C)c1C` (stereo not drawn), for which the Potency is 21.7 µM (active).

For `COc1cccc(-c2noc(CC3CCN(C(=O)c4ccc(F)cc4)CC3)n2)c1`, the Potency was 6.11 µM (active).

Regarding `CN1CCN(C(=O)C(C)(C)Oc2nn(Cc3cccc(Cl)c3)c3ccccc23)CC1`, the Potency was 28 µM (active).

Consider `COc1ccc(CC(=O)N2CCC(Cc3nc(-c4ccccc4)no3)CC2)cc1OC`, for which the Potency was 12.2 µM (active).

Turning to `O=C(c1ccc(F)cc1Cl)N1CCC(n2cc(-c3nc(-c4ccccc4)no3)nn2)C1` (stereo not drawn), the Potency is 4.32 µM (active).

For `O=c1[nH]c(C2CCCN(Cc3ccccn3)C2)nn1-c1ccc(Cl)cc1` (stereo not drawn), the Potency is 6.85 µM (active).

As for `COc1ccc(-c2noc(CC3CCN(C(=O)Cc4ccc(OC)c(OC)c4)CC3)n2)cc1`, the Potency is 3.43 µM (active).

On to `O=C(c1ccc(Cl)cc1)N1CCCC(n2cc(-c3nc(-c4ccccc4)no3)nn2)C1` (stereo not drawn), for which the Potency is 19.3 µM (active).

In the case of `COc1cccc(NC(=O)Cn2c(N(C)Cc3ccccc3)nc(C)cc2=O)c1`, the Potency was 10.9 µM (active).

As to `Cc1ccc(C(=O)N2CCN(c3cc(-c4ccc(Cl)cc4)[nH]n3)CC2)c(C)c1`, the Potency is 6.11 µM (active).

With `COc1ccc(CCNC(=O)c2noc(-c3ccc(C)cc3)n2)cc1OC`, the Potency is 24.3 µM (active).

On to `CC(C)c1nncn1C1CCN(S(=O)(=O)c2cccc(Br)c2)CC1`, for which the Potency was 19.3 µM (active).

Turning to `CC(C)c1cc(C(=O)N2CCC(n3cc(-c4ccccn4)nn3)CC2)n(C)n1`, the Potency is 13.7 µM (active).

Turning to `O=C1NCN(Cc2ccc(Cl)cc2)C12CCN(Cc1ccccc1)CC2`, the Potency was 15.3 µM (active).

As to `O=C(c1ccc2cc[nH]c2c1)N1CCC2(CC1)N=C(c1ccc(Cl)cc1)NO2`, the Potency is 19.3 µM (active).

For the compound `COc1ccc(-c2noc(CC3CCN(C(=O)Cc4ccccc4)CC3)n2)cc1`, the Potency is 24.3 µM (active).

Turning to `Cc1cc(CNC(=O)c2ccc(-c3ccccc3Cl)o2)n(C)n1`, the Potency is 24.3 µM (active).

Consider `Cc1c[nH]c(CN2CCCC(CCc3ccc(F)cc3F)C2)c(C)c1=O` (stereo not drawn), for which the Potency was 3.43 µM (active).

Turning to `COc1cccc(CNC(=O)Cn2c(N(C)Cc3ccccc3)nc(C)cc2=O)c1OC`, the Potency was 24.3 µM (active).

Regarding `COc1ccc(-c2noc(CC3CCN(C(=O)Cc4ccc(C)cc4)CC3)n2)cc1`, the Potency is 27.3 µM (active).

For `CCN(CCCNC(=O)c1nnn2cc(-c3ccccc3)[nH]c(=O)c12)c1ccccc1`, the “activity change, negative = inhibition” value is -27.6%.

Take `CN(Cc1csc(-c2ccccc2)n1)c1cc(C2CC(O)C2)nc(N)n1` (stereo not drawn): the Potency is 2.43 µM (active).

Regarding `Cc1noc(C)c1-c1cnc2[nH]cc(CC(=O)N3CCOCC3)c2c1`, the Potency was 31.4 µM (active).

As to `COC(=O)c1cccc(NC(=O)CCNc2c(C)nc3cnccn23)c1`, the Potency is 21.7 µM (active).

Take `O=C(c1cc(F)ccc1Cl)N1CCN(c2cc(-c3ccc(F)cc3)[nH]n2)CC1`: the Potency was 27.3 µM (active).

Take `O=C(c1ccc(F)cc1F)N1CCN(c2cc(-c3ccc(Cl)cc3)[nH]n2)CC1`: the Potency was 17.2 µM (active).

For `N#Cc1cccc(CN2CCC(C3=NC(O)c4cc(F)ccc4N3)CC2)c1` (stereo not drawn), the Potency is 15.3 µM (active).

In the case of `COc1ccc(-c2noc(CC3CCN(C(=O)CC4CCCCC4)CC3)n2)cc1`, the Potency is 10.9 µM (active).

In the case of `Cc1cccc(CN2CCc3nc(C(=O)Nc4ccc(Cl)cc4)oc3CC2)c1`, the Potency was 9.94 µM (active).

Take `O=C(NCc1nnc2cc(-c3nc(C4CC4)no3)ccn12)c1ccc(F)cc1Cl`: the Potency is 17.2 µM (active).

As for `O=[S+]1([O-])NCC2(CCCN(Cc3ccc(C(F)(F)F)cc3)C2)Oc2ncccc21` (stereo not drawn), the Potency is 24.3 µM (active).

On to `O=C1c2cnc(-c3ccc(Cl)cc3)nc2OCCN1Cc1ccccc1`, for which the Potency was 35.3 µM (active).
